Data: PubChem BioAssay

Test: basal CRE-LacZ reporter activity in PC12 – cell-based, unstimulated, primary screen (AID 1145)
Conditions: no forskolin, luminescence, 4.5 h, higher = more signal, called active from +8 up or from −8 down

z-score, inactive:
CC(=O)OC[C@H]1O[C@H](C#CCCCc2ccccc2)C=C[C@@H]1OC(C)=O 0.106
CCOc1ccc(N2C(=O)/C(=C/C=C/c3ccccc3OC)S(=O)(=O)C2c2cccc([N+](=O)[O-])c2)cc1 (stereo unspecified) 0.0026
COC(=O)[C@@H]1N=C(c2ccc(OCCCO)cc2)O[C@@H]1c1ccccc1N=[N+]=[N-] 1.7
CCN1C(=O)[C@H]2[C@H]3[C@H](O)[C@H](O)CC(=NOC(C)CN4CCCCc5nc(C)c(C)cc54)[C@@H]3CC[C@H]2C1=O (stereo partly specified) 0.778
CC(C)(C)OC(=O)CC[C@]1(C(N)=O)COC(c2ccc(OCCCO)cc2)=N1 -0.585

Test: forskolin-driven CRE-LacZ activity in PC12 – cell-based, CRE-LacZ reporter, forskolin-stimulated, primary screen (AID 1146);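 also: PC12 cells with 6xCRE LacZ reporter stimulated by forskolin 10 µM; beta-galactosidase reporter signal reflecting CREB driven transcription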
Conditions: luminescence, 4.5 h, higher = more signal, called active from +8 up or from −8 down

z-score, inactive:
NCCCCCNC(=O)[C@@H]1C[C@@H]2C(=O)N3CCC[C@H]3C(=O)N2[C@@H]1c1cccc(OCCO)c1 0.325
C=CC[C@]1(C(=O)NCc2ccccc2)N=C(c2ccc(OCCCO)cc2)O[C@H]1c1ccccc1 1.34
COCCOC(=O)N1C(=O)[C@@]2(c3cc(C#CCNC(N)=O)ccc31)[C@H](c1ccc(O)cc1)N1[C@H](c3ccccc3)[C@H](c3ccccc3)OC(=O)[C@H]1[C@@H]2C(=O)N1CCCCCCC1 0.357
O=C1[C@H]2[C@H]3[C@H](O)[C@H](O)CC(=NO[C@@H]4O[C@H](CO)[C@@H](O)[C@H](O)[C@H]4O)[C@@H]3CC[C@H]2C(=O)N1Cc1ccc2c(c1)OCO2 0.366
O=C1[C@H]2[C@H]3[C@H](O)[C@H](O)CC(=NOCc4ccccc4)[C@@H]3CC[C@H]2C(=O)N1C1CCCCC1 0.182
O=C1[C@H]2[C@H]3[C@H](O)[C@H](O)CC(=NO[C@@H]4O[C@H](CO)[C@@H](O)[C@H](O)[C@H]4O)[C@H]3CC[C@H]2C(=O)N1Cc1ccc2c(c1)OCO2 -0.576
O=C(NN=C1C[C@@H](O)[C@@H](O)[C@@H]2[C@@H]3C(=O)N(c4cccc(Oc5ccccc5)c4)C(=O)[C@@H]3CC[C@H]12)OCc1ccccc1 0.0693
CC(C)CON=C1C[C@@H](O)[C@@H](O)[C@@H]2[C@@H]3C(=O)N([C@@H](C)c4ccccc4)C(=O)[C@@H]3CC[C@H]12 -0.0095
CC(=O)O[C@H]1C2=C(C(=O)[C@@H]3O[C@@H]31)[C@H]1C(C)O[C@@H]2[C@@]23C(=O)[C@@H]4O[C@@H]4[C@@H](O)C2=CO[C@H](C)[C@@H]13 (stereo partly specified) 4.27
CC(C)(C)N1C(=O)[C@H]2[C@H]3[C@H](O)[C@H](O)CC(=NOCc4ccccc4)[C@@H]3CC[C@H]2C1=O 0.479
O=C1[C@H]2[C@H]3[C@H](O)[C@H](O)CC(=NOC[C@@H](O)COCc4ccco4)[C@H]3CC[C@H]2C(=O)N1c1cccc(Oc2ccccc2)c1 0.452
CC(C)=CCCC(C)=CCON=C1C[C@@H](O)[C@@H](O)[C@@H]2[C@@H]3C(=O)N(C[C@@H]4CCCO4)C(=O)[C@@H]3CC[C@@H]12 -0.227
Cc1ccc(S(=O)(=O)N[C@@H]2COC(=O)[C@H](C)COC(=O)CC=C[C@H]2C)cc1 -0.262
CCc1cc2c(nc1CC)CCN(CCC(C)=NO[C@@H](C)c1cc(-c3c(C)cc(C)cc3C)no1)C2 0.446
CC(=O)OC[C@H]1O[C@@H](ON=C(C)CCN2CCc3nc(-c4ccccc4)c(-c4ccccc4)cc3C2)[C@H](OC(C)=O)[C@@H](OC(C)=O)[C@@H]1OC(C)=O 0.0789
Cc1ccc(S[C@]2(C(=O)NCC(F)(F)F)CC(=O)N(Cc3ccccc3Cl)[C@@H]2c2ccc(CO)cc2I)cc1 2.82
CO[C@@H]1COC(=O)CC=C[C@@H](C)COC(=O)[C@H](COCc2ccccc2)NC(=O)CC=C[C@H]1C -0.201
O[C@@H](Cc1ccccc1)[C@H]1C2C=CCCC(c3ccccc3)=C2CN1Cc1cccc(Cl)c1 (stereo partly specified) 1.44
CC(=O)OC[C@H]1O[C@H](CCON=C[C@@H](C)[C@H](OCc2ccccc2)C(C)C)C=C[C@@H]1OC(C)=O 0.598
CC1(C)OCC(C(O)C2=CCCCC2=O)CO1 (stereo unspecified) 0.476
CO[C@@H]1COC(=O)CC=C[C@@H](C)[C@@H]2C=C[C@H](O)[C@@H](COC(=O)[C@H](C)NC(=O)CC=C[C@H]1C)O2 0.194
CCCCCN1CC=CC23O[C@@H]4C=CCOC(=O)[C@@H]4[C@H]2C(=O)N(CCCCCCO)[C@@H]3C1=O (stereo partly specified) 0.124
COCCCNC(=O)[C@@]1(C)c2ccccc2C(=O)N(Cc2ccc(OC(F)(F)F)cc2)[C@H]1c1ccc(CO)cc1 -0.0912
CC(C)[C@@H](OCc1ccccc1)[C@H](C)C=NO[C@H](C)c1cn([C@H](CO)Cc2ccccc2)nn1 -0.437
c1ccc(C2NCCc3c2[nH]c2ccccc32)cc1 (stereo unspecified) -1.11
O=C1NC(=O)C2C1C=CC(C(O)Cc1ccccc1)N2Nc1ccccn1 (stereo unspecified) 0.589
CCOC(=O)[C@H](Cc1ccccc1)NC(=O)CCC1CC(OC(=O)NCCc2ccc(F)cc2)CC2(CCCC(COC(=O)NCC(c3ccccc3)c3ccccc3)O2)O1 (stereo partly specified) 1.23
COCCOC(=O)N1C(=O)[C@@]2(c3cc(C#Cc4ccc(OC)cc4)ccc31)[C@H](C(=O)N1CCN(c3ncccn3)CC1)[C@H]1C(=O)O[C@H](c3ccccc3)[C@H](c3ccccc3)N1[C@@H]2c1ccc(OCCO)cc1 -0.242
CC(=O)OC[C@H]1O[C@@H](ON=C[C@@H](C)[C@H](OCc2ccccc2)C(C)C)[C@H](OC(C)=O)[C@@H](OC(C)=O)[C@@H]1OC(C)=O 0.1
COC(=O)CC=C[C@@H](C)[C@@H](C=NO[C@H](C)c1cn([C@@H]2COC[C@H]2O)nn1)OC -0.0094
CC(CCN1CCc2nc(-c3ccccc3)c(-c3ccccc3)cc2C1)=NOC(C)CN1CCCCc2nc(C)c(C)cc21 (stereo unspecified) 0.0715
CC(=O)OC[C@H]1O[C@H](C#CCCCc2ccccc2)C=C[C@@H]1OC(C)=O 1.28
CCOc1ccc(N2C(=O)/C(=C/C=C/c3ccccc3OC)S(=O)(=O)C2c2cccc([N+](=O)[O-])c2)cc1 (stereo unspecified) -1.2
COC(=O)[C@@H]1N=C(c2ccc(OCCCO)cc2)O[C@@H]1c1ccccc1N=[N+]=[N-] -0.826
CCN1C(=O)[C@H]2[C@H]3[C@H](O)[C@H](O)CC(=NOC(C)CN4CCCCc5nc(C)c(C)cc54)[C@@H]3CC[C@H]2C1=O (stereo partly specified) 0.618
CC(C)(C)OC(=O)CC[C@]1(C(N)=O)COC(c2ccc(OCCCO)cc2)=N1 -0.438
